From PubChem BioAssay AID1203 (The Scripps Research Institute Molecular Screening Center, 2008)
Out of some 200,000 compounds screened, about 80 (0.04%) were called active. This excerpt belongs to a sample that is enriched for actives. Values without a mark were called inactive.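 The calls were made as follows: active = activation above the mean across all tested compounds plus 3 SD, cutoff set per campaign (cut at about 5.5% in these data); inactive = the rest.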

Assay: Hsp70 promoter-driven reporter induction – cell-based, HeLa, Hsp70 promoter luciferase, luminescence, 10 µM, primary screen (AID 1203);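 also: 100% = MG132 at 30 µM as the positive control and 0% = DMSO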
Settings: at 10 µM, stronger effect = higher value, scaled: vehicle 0, proteasome-inhibitor control 100%

SMILES	activation
CC(=O)N1CCN(CC(=O)Nc2ccc(SC(F)F)cc2)CC1	-0.16%
CCc1ccccc1NC(=O)CN(C)C(=O)COc1ccc(C)nc1[N+](=O)[O-]	-0.28%
CCN(CC)CCN(C(=O)c1cccc([N+](=O)[O-])c1)c1nc2ccc(OC)cc2s1	-0.15%
O=C(CN1C(=O)NC2(CCCC2)C1=O)NCC1CCCO1 (centres undefined)	0.18%
Cc1ccc(Cl)c(NC(=O)CN(C)CC(=O)Nc2ccc(F)c(F)c2F)c1Cl	-0.39%
NS(=O)(=O)c1ccc(N=Cc2ccc(Br)s2)cc1	-0.31%
NS(=O)(=O)c1ccc(CCNC(=S)Nc2ccc(S(N)(=O)=O)cc2)cc1	0.04%
Cc1cc(Cl)ccc1OCCCC(=O)NCc1ccncc1	0.28%
COc1ccc(C/C(C)=N/NC(=O)c2ccncc2)cc1	-0.08%
CSc1ccc(/C=C/C(=O)NC23CC4CC(CC(C4)C2)C3)cc1	-0.25%
CCN(CC)S(=O)(=O)c1ccc(NC(=O)c2cccnc2Cl)c(NC(=O)c2cccnc2Cl)c1	-0.26%
Cc1cccc(C)c1NC(=S)N(Cc1cccnc1)Cc1ccccc1Cl	-0.11%
CCN(CC)C(=O)C(=O)Nc1cccc(Br)c1	-0.16%
CC(=O)Nc1nc2ccccc2n1Cc1ccc(C)cc1	-0.13%
CC(C)CC(=O)NC(=S)Nc1ccc(F)cc1F	-0.43%
CC(=O)Nc1ccc(C(=O)OCC(=O)Nc2ccc([N+](=O)[O-])cc2C(F)(F)F)cc1	-0.04%
COCC(C)n1c(SCc2ccc(C(=O)OC)o2)nc2ccccc2c1=O (centres undefined)	-0.28%
CN1CCN(c2nc(Nc3ccc(O)cc3)nc3ccccc23)CC1	-0.02%
Cc1ccc(N(C(=O)c2sc(C)nc2C)C(C(=O)NC(C)(C)C)c2ccncc2)cc1 (centres undefined)	-0.38%
NC(=O)C[C@@H]1NC(=O)CNC(=O)c2cc([N+](=O)[O-])cc(I)c2NCCC(C(N)=O)NC1=O (some centres undefined)	0.03%
O=C(Nc1ccccc1Cl)c1ccc2nsnc2c1	0.16%

SMILES	activation
O=C(COC(=O)c1cc([N+](=O)[O-])ccc1NCc1ccccc1)NC1CCCCC1	-0.39%
CC(=C/c1ccccc1)/C=N/NC(=O)c1cc(C)oc1C	0%
O=C(/C=C/Sc1ncn[nH]1)c1ccc(Cl)cc1	26.9% (active)
CC(=O)c1c(C)[nH]c(C(=O)OCC(=O)NCCC(C)C)c1C	-0.33%
O=Cc1cn(Cc2ccccc2)nc1-c1cccnc1	-0.04%
CCNc1nc(NC(C)C)nc(N2CC(=O)N(CC(=O)OCC)C2=N)n1	-0.19%
CC(C)NC(=O)NC(=O)CSc1nnc(-c2ccccc2F)n1N	0.03%
COc1ccc(Cn2c(=O)cc(C)[nH]c2=S)cc1	0.13%
C/C(=N\Nc1ncc(Cl)cc1Cl)c1cccs1	-0.17%
CC(C)c1ccc(C2C(C#N)=C(N)Oc3c2oc(CO)cc3=O)cc1 (centres undefined)	-0.2%
OCCC1CN(Cc2cccc(O)c2)CCN1CCc1ccccc1 (centres undefined)	0.03%
CC(OC(=O)c1ccccc1N1C(=O)C2C3CCC(C3)C2C1=O)C(=O)c1ccccc1 (centres undefined)	-0.1%
CCCN(CC1COc2ccccc2O1)C(=S)Nc1ccc(C)cc1 (centres undefined)	-0.24%
CNC(=S)N1CCN(c2ccccn2)CC1	0.23%
Cc1ccc(C)c(-n2cc(CN3CCN(C(=O)c4ncn[nH]4)CC3)c(-c3ccccc3)n2)c1	-0.1%
O=C(CC1C(=O)NCCN1Cc1ccc(-c2ccccc2)cc1)NCc1ccncc1 (centres undefined)	-0.07%
O=C(COC(=O)CCc1ccc(S(=O)(=O)N2CCOCC2)cc1)Nc1cccc(Cl)c1	-0.33%
Cc1ccc(NC(=S)N(CCCN2CCCC2)Cc2cccn2Cc2ccc(Cl)cc2)cc1	0.2%
CCCOC1CCCN(Cc2cn(C)nc2-c2ccccc2F)C1 (centres undefined)	-0.04%
CCOC(=O)NN1C(=O)c2ccccc2NC1c1ccccc1O (centres undefined)	-0.07%
O=C(CCCN1C(=O)/C(=C/c2ccccc2)SC1=S)Nc1ccc(O)cc1	-0.12%

SMILES	activation
COc1ccc(NC(=O)/C(C#N)=C\c2cc(OC)c(OCc3ccc(C(=O)O)cc3)cc2Br)cc1	-0.51%
Cc1ccc(NC(=O)c2cccnc2C(=O)Nc2ccc(C)cc2)cc1	-0.14%
Cc1ccc(N(CC(=O)Nc2cc(C)cc(C)c2)S(=O)(=O)c2cccc3nonc23)cc1	-0.31%
CCOC(=O)C/C(C)=N\Nc1ccc([N+](=O)[O-])cc1[N+](=O)[O-]	0.04%
COc1ccc(N(CC(=O)Nc2ccc(C)cc2C)S(=O)(=O)c2ccccc2[N+](=O)[O-])c(OC)c1	-0.09%
COC(=O)C1=CN(Cc2ccc(OC)c(OC)c2)C=C(C(=O)OC)C1c1cccs1	-0.18%
COc1ccc(COC(=O)N/N=C(\C)CC(=O)Nc2ccc(Cl)cc2)cc1	-0.38%
CCOC(=O)NC(=O)CSc1nnc(SCCC(=O)O)s1	-0.37%
CCCC(C)C(=O)OCC(=O)Nc1c(Br)cc(C)cc1Br (centres undefined)	-0.19%
Cc1cc(C)n2nc(SCC(=O)NC(=O)NCc3ccco3)nc2n1	-0.06%
COc1ccc(C)cc1S(=O)(=O)N(CC(=O)Nc1cccc([N+](=O)[O-])c1)c1ccc(C)cc1	-0.49%
Cc1cc(C)cc(NC(=O)c2cccc(NC(=O)C3C4CC5OC(=O)C3C5C4)c2)c1 (centres undefined)	0.09%
CC(C)(C)NCCCOc1ccc(Cl)cc1C(C)(C)C	-0.26%
CN1CCN(C(=O)CCc2nc(-c3ccc(Cl)cc3)no2)CC1	-0.33%
CCn1cc(C(=O)Nc2cc(C)ccc2C)c(=O)c2ccc(C)nc21	-0.16%
COC(=O)CN1C(=S)N(c2ccccc2)C(=O)C1CC(=O)Nc1ccc(Cl)cc1 (centres undefined)	-0.13%
Cc1ccc(NC(=O)OCc2cncs2)cc1	0.06%
O=S(=O)(c1ccc2c(c1)OCCO2)N1CCc2ccccc21	0.08%
O=S(=O)(ON(c1ccccc1)S(=O)(=O)c1ccccc1)c1ccccc1	-0.24%
Cc1ccc(C(=O)/C=C/c2c(C)nn(-c3ccccc3)c2Cl)cc1	-0.32%
O=C(NC1CCc2ccccc21)C12CN(Cc3ccccc3)CC1C(c1cccc([N+](=O)[O-])c1)=NO2 (centres undefined)	-0.09%

SMILES	activation
O=C(CCC(=O)c1cccs1)NC1CCCCCC1	-0.2%
O=C(NNC(=S)Nc1ccc(Br)cc1Cl)c1ccco1	-0.21%
CCOC(=O)c1c(NC(=S)NC(=O)/C=C/c2cccs2)sc(C)c1C	-0.28%
CCOC(=O)c1cnc2c(c(C)nn2CC)c1Cl	-0.38%
Cc1cc(NC(C)C)n2c(nc3ccccc32)c1C#N	-0.27%
COc1ccc(C(CC(=O)c2ccccc2)S(=O)(=O)c2ccccc2)cc1 (centres undefined)	-0.26%
CSCCC(NC(=O)COc1ccccc1)C(=O)Nc1ccc(C)cc1 (centres undefined)	-0.22%
COc1ccc(CCNC(=O)CSc2nnc3ccc(-c4ccncc4)nn23)cc1	-0.16%
Fc1ccccc1CNC(=S)Nc1ccc(Cl)cc1	-0.2%
O=C(Nc1ccccc1F)c1ccccc1-c1ccc(C(F)(F)F)cc1	-0.36%
CC(NC(=O)CC1SC(N)=NC1=O)c1ccccc1 (centres undefined)	-0.02%
COc1ccc(NC(=S)NCCNC(C)=O)cc1	0.67%
COCCNC(=S)N(Cc1cccnc1)Cc1ccc(OC)c(OC)c1	-0.35%
O=C(CSc1nncs1)NC1CCCc2ccccc21 (centres undefined)	-0.09%
CC(C)Oc1ccccc1C(=O)NC(CO)C(=O)O (centres undefined)	0.09%
COc1cccc(OCc2cc(/C=N/NC(=O)c3nc(Cl)c(Cl)c(N)c3Cl)ccc2OC)c1	-0.07%
O=S(=O)(c1ccc(F)cc1)n1ccc(-c2cnc(-c3ccccc3)s2)n1	-0.1%
O=C(CO/N=C/c1ccc(OC(F)F)cc1)NCc1ccc(F)cc1	0.12%
NNC(=O)c1cnn(-c2ccccc2)c1C(F)(F)F	0.08%
Cc1cccc(NC(=S)Nc2ccc3cn[nH]c3c2)c1	-0.39%
CC(Oc1ccccc1)C(=O)NN1Cc2ccccc2C1=N (centres undefined)	-0.3%
